Assay outcomes: PubChem, National Center for Advancing Translational Sciences (NCATS)
Shiga inhibitor – A qHTS for Small Molecule Inhibitors of Shiga Toxin; 290,000 compounds, 9.2% hits; inhibition, % at 38.7 µM; AID 2315, 2010; Vero cells, Shiga toxin protein synthesis inhibition reporter; in the data active = inhibition mostly above about 28%, no sharp cut-off; inactive = mostly below about 43%; also: 0% is about no effect
Pf growth 48h – Primary qHTS for delayed death inhibitors of the malarial parasite plastid, 48 hour incubation; P. falciparum luciferase growth in erythrocytes, 48 h; Potency, µM (doses to about 28.7 µM), for the others: at the top dose activity change, negative = inhibition, most hits filed as inhibitors; 310,000 compounds, 5.9% hits; AID 504832, 2011; also: potency is read from the fitted curve at half-maximal effect; % is scaled to controls: 0 for no effect and ±100 for the full control effect
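Firefly luciferase activity from engineered P. falciparum reports growth; inhibitors lower the luminescent signal. Cultures contained 2% hematocrit erythrocytes at 0.1% final parasitemia.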
NS1 function inh – qHTS Assay for Inhibitors of Influenza NS1 Protein Function; Potency, µM (titrated, usually from 46.1 µM), for the others: at the highest dose activity, positive = more growth; 270,000 compounds, 0.4% hits; AID 2326, 2010; calls by dose curve; also: potency is read from the fitted curve at half-maximal effect; actives are rising curves; nearly all actives have a fitted effect of over 50% in size
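Recovery from NS1-induced slow growth read by OD600 in budding yeast switched to galactose assay medium (pH 6.0, -URA) at 1:100 dilution. Compound 23 nl per well; the matching strain lacking NS1 serves as control.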
SARS PLpro yeast – qHTS of Yeast-based Assay for SARS-CoV PLP. 330,000 compounds, 0.19% hits. S. cerevisiae expressing SARS-CoV PLpro, growth rescue. Potency, µM (doses to about 32.9 µM), inactives show at the top dose activity, positive = growth rescue, hits mostly activators; calls by dose curve; also: potency is read from the fitted curve at half-maximal effect; 0% is about no effect; nearly all actives have a fitted effect of over 55% in size
Pf growth 96h – Primary qHTS for delayed death inhibitors of the malarial parasite plastid, 96 hour incubation. AID 504834, 2011. Potency, µM (titrated, usually from 28.7 µM), for inactives: at the top dose activity change, negative = inhibition, hits mostly inhibitors. 320,000 compounds, 6.9% hits. P. falciparum luciferase reporter growth, 96 h; also: potency is read from the fitted curve at half-maximal effect; % is scaled to controls: 0 for no effect and ±100 for the full control effect
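Two-generation exposure (96 h) targets delayed-death phenotype. Reporter parasites carrying integrated firefly luciferase, in red cells at 2% hematocrit and 0.05% parasitemia final, kept at 37 C, 5% CO2; luminescence loss indicates inhibition.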
Cycloheximide cs – Cycloheximide Counterscreen for Small Molecule Inhibitors of Shiga Toxin | cell reporter, cycloheximide protein synthesis inhibition counterscreen | 300,000 compounds, 12% hits | max response, % | AID 2314, 2010; in the data active = max response mostly above about 13%, no sharp cut-off; inactive = mostly below about 14%; also: read at 38.3 µM for the half of the compounds with a filed dose; 0% is about no effect
The depositor's hits bear a star; i = inactive; ? = inconclusive; · = not tested or not shown; [ ] = remark or other dose. Shown are actives, neighbours in structure and some others; about 21% of the full set was active somewhere. Unless noted, calls follow the shape of the dose curve; as a rule, active = well fitted inhibition curve with a large enough effect; inconclusive = small, poorly fitted or top-dose-only effect, or another doubt; inactive = no such curve, though single readings can be large or run the other way.

SMILES | Shiga inhibitor | Pf growth 48h | NS1 function inh | SARS PLpro yeast | Pf growth 96h | Cycloheximide cs
Nc1ncccc1C(=O)OCC(=O)N1CCN(S(=O)(=O)c2ccc(Cl)cc2)CC1 | · | -19.6% | · | -1.6% | ? | ·
CCN(CC)C(=O)c1ccc(-c2nnc(Nc3ccc(C(=O)N(C)C)cc3)c3ccccc23)cc1 | -5.1 | 5.86µM* | -20.6% | -9.4% | 7.6% | -2.6
CC(C)=CC(=O)OCC(=O)Nc1ccc(Cl)cn1 | 13.4 | 31.5% | -22.2% | -18.9% | · | 19.1*
CCN(CC)C(=O)c1ccc(NC(=O)c2ccc(-c3nn(C)c(=O)c4ccccc34)cc2)cc1 | -5.9 | 8.7% | -0.5% | 1.3% | 10.4µM* | -1.8
C/C(=N/NC(=O)CNC(=O)COc1ccccc1)c1ccco1 | -1.1 | 7.4% | 0.2% | 7.7% | 20.8% | 0.8
CCCCN(C)CCNC(=O)CN1C(=O)CSc2ccc(S(=O)(=O)N3CCOCC3)cc21 | -7.2 | 5.8% | -7.8% | 1.5% | 2.3% | -2.4
COc1ccc(C(=O)N/C(=C/c2ccc(Cl)cc2)C(=O)Nc2ccc(C(=O)O)cc2)cc1 | -9.3 | 3.4% | 6.3% | 0.3% | ? | -2.7
Nc1ccc(C(=O)OCc2nc3ccccc3[nH]2)cc1 | 43.7 | 37.3% | -13.1% | -1.0% | ? | 16.1
CC(C)NC(=O)CCS(=O)(=O)c1ccc(Br)s1 | 32.0 | 38.3% | -4.5% | 1.4% | 0.465µM* | 16.8
CN(C)C(=O)Oc1ccc(OCc2nc3ccccc3[nH]2)cc1 | 34.7* | 104.2% | -4.4% | -60.6% | 120.0% | 23.6*
O=S(=O)(N[C@H](CO)c1ccccc1)c1ccc(Br)cc1F | · | · | · | -12.0% | · | ·
COCCN=C1NN=C(c2ccc(NC(C)=O)cc2)CS1 | 1.2 | ? | 4.2% | 13.7% | ? | -2.8
O=C(NCc1ccco1)C(c1ccccc1)N(CC1CCCO1)C(=O)Cn1nnc2ccccc21 (stereo unspecified) | -22.9 | ? | ? | 5.4% | 0.0% | -0.6
CCCCCOC(=O)Nc1nnc(CCCCC)s1 | -24.0 | 1.6% | -47.6% | -3.5% | · | -3.2
CC(C)(C)CC(=O)Nc1cccc(-c2cn3cccnc3n2)c1 | 87.4* | 135.5% | 3.6% | 0.3% | -45.1%[1.15 µM] | 37.9*
O=c1ccc(-c2ccc(S(=O)(=O)N3CCCCC3)o2)n[nH]1 | -9.7 | 21.6% | -4.3% | 1.3% | 24.6% | 10.5
O=C(NC1C2CC3CC(C2)CC1C3)C1CC1 (stereo unspecified) | -7.3 | 7.38µM* | -1.6% | -10.8% | 27.4% | 2.0
Cc1cccc(NC(=O)c2ccc([N+](=O)[O-])s2)c1C | 4.2 | 2.62µM* | -2.1% | -100.9% | -85.2% | 5.2
CC(=O)c1cccc(NC(=O)NCCc2c[nH]c3ccccc23)c1 | 25.6 | 2.5% | 2.6% | 2.4% | -2.6% | 12.0*
CCn1nc(C)c(/C=N/NC(=O)c2ccoc2C)c1C | 69.7 | 206.8% | 13.0% | ? | 356.7% | 25.4*
CC1CC(CCC(=O)NC(=S)Nc2ccc(Cl)cn2)C(=O)O1 (stereo unspecified) | 2.6 | -2.7% | 0.5% | 0.2% | ? | 13.9
COc1cc(/C=N/NC(=O)CCN2CCN(C(c3ccccc3)c3ccccc3)CC2)ccc1O | 3.7 | ? | -1.9% | 4.8% | 11.7µM* | 1.3
CC(=O)Nc1ccc(/C=C(\C#N)C(=O)NC2CCCCC2C)cc1 (stereo unspecified) | -10.4 | ? | · | 1.8% | -11.4% | 6.0
Cc1ccc(S(=O)(=O)C(C)C(=O)c2ccc3c(c2)OCCO3)cc1 (stereo unspecified) | 9.1 | · | 1.6% | 11.9% | 29.9% | 1.8
Oc1cc2c(cc1CN1CCN(c3ccc(F)cc3)CC1)OCO2 | -13.3 | ? | -4.4% | 0.9% | 0.4% | -5.8
SMILES | Shiga inhibitor | Pf growth 48h | NS1 function inh | SARS PLpro yeast | Pf growth 96h | Cycloheximide cs
CCOC(=O)n1c(SCC(N)=O)nc2ccccc21 | -2.3 | 13.8% | -13.5% | 7.4% | ? | 1.0
CCCCN(C)CCNC(=O)c1cc2cc3ccc(OC)cc3nc2o1 | -4.3 | 12.0%[0.00184 µM] | 0.5% | 1.0% | 1.3% | -3.0
CC(C)(C)NC(=O)C(=O)N/N=C/c1ccc(Br)cc1 | 13.1 | -8.4% | -8.4% | -3.1% | -8.5% | 14.6
CCCCCC(=O)N1CCCC(c2nc(-c3ccc(OC)cc3)no2)C1 (stereo unspecified) | 6.7 | 14.7% | -8.1% | 5.1% | 16.2% | -0.7
COCc1c(C(=O)NCC2COc3ccccc3O2)oc2ccccc12 (stereo unspecified) | · | 11.7µM* | · | 0.4% | ? | ·
CCCCCCCN=CC1=C(O)CC(c2ccccc2)CC1=O (stereo unspecified) | -2.0 | -10.2% | 1.9% | 6.9% | -7.3% | -2.8
CN(Cc1ccccc1)C(=O)c1nc2ccccn2c1CN1CCCC1c1nccs1 (stereo unspecified) | -15.1 | 6.57µM* | -3.5% | -2.1% | ? | 14.9
Cc1ccc(NC(=O)C2CCCN(C(=O)c3ccc(Cl)cc3)C2)cc1S(=O)(=O)N1CCOCC1 (stereo unspecified) | -5.0 | ? | · | 3.6% | 7.38µM* | -2.3
COc1ccc(C(=O)/C=C/C(=O)N(Cc2ccccc2OC)C(C(=O)NC2CCCCC2)c2ccncc2)c(O)c1 (stereo unspecified) | -13.8 | 11.7µM* | 12.2% | -30.8% | 9.5% | -3.2
CC(C)(C)CC(=O)Nc1cc2c3c(c1)CCN3C(=O)CC2 | 17.1 | 32.2% | 17.8% | 19.7% | 46.8% | -0.8
COC(=O)c1sc(NC(=O)c2ccoc2C)nc1C | 15.8* | 134.8% | 2.5% | -27.0% | 1.9%[5.75 µM] | 26.1*
CCN(CC(=O)Nc1ccc2c(c1)OCCO2)S(=O)(=O)c1cccs1 | 51.9* | · | ? | 21.9% | 30.9% | 27.9*
Cc1ccc(-c2nc(C3CCCN(S(=O)(=O)c4ccc(C)cc4)C3)no2)cc1 (stereo unspecified) | -12.3 | · | -18.3% | -9.2% | ? | -3.7
COc1ccc(OC)c(C(=O)c2coc3ccc(O)cc23)c1 | 103.4* | 16.5% | -8.7% | -11.6% | 10.4µM* | 25.4*
Cc1ccc(S(=O)(=O)NCCCN2CCCC2)cc1 | -5.6 | 1.0% | -5.0% | 0.9% | 8.5% | -2.1
CCCCOc1ccc(C(C)NC(=O)C2CCCN(S(=O)(=O)CCC)C2)cc1 (stereo unspecified) | -18.2 | -15.5% | 1.8% | 16.4% | -0.4% | -5.9
O=C(CN(Cc1ccc2c(c1)OCO2)C(=O)CSc1nc2ccccc2o1)NC1CCCCC1 | -10.1 | -3.7% | 3.0% | 1.9% | ? | 0.5
CCC(=O)NC(c1ccccc1)c1nc2ccccc2[nH]1 (stereo unspecified) | 67.9* | 24.4% | -2.2% | 5.2% | 43.2% | 44.1*
CC(=O)OCC(NC(=O)C(COCc1ccccc1)NC(=O)OC(C)(C)C)C1OC(n2ccc(=O)[nH]c2=O)C(OC(C)=O)C1OC(C)=O (stereo unspecified) | -7.2 | · | · | · | · | -6.1
CC1Cc2cc(-c3csc(NC(=O)Cc4cccs4)n3)ccc2N1S(C)(=O)=O (stereo unspecified) | 5.3 | 13.1µM* | -2.7% | -3.0% | ? | 5.6
O=C(NCCC1=CCCCC1)c1c(O)nc2sccn2c1=O | · | 11.7µM* | · | 3.1% | ? | ·
CCc1cc(C(=O)NNC(=S)NC2CCCCC2)cs1 | 54.3* | 152.7% | 5.9% | 4.0% | -99.8% | 46.3*
